Bioassay records as filed in PubChem BioAssay.
KB-V1 MDR tox – kills drug-selected multidrug resistant KB-V1 cells; KB-V1 MDR cells viability, CellTiter-Glo, 72 h; Potency, µM (doses to about 46.1 µM), hits mostly cytotoxic; 400,000 compounds, 3.4% hits; also: % is scaled to controls: 0 for no effect and ±100 for the full control effect; nearly all actives have a fitted effect of over 60% in size
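Cytotoxicity via CellTiter-Glo luminescence after 72 h compound exposure at 37 degrees C. Cells: drug-selected KB-V1 line, DMEM phenol-red free plus 10% FBS. Compounds tested at multiple concentrations; normalized data fitted to concentration-effect curves.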
SW480 rerep – inducers of DNA re-replication in SW480 colon cancer cells; Potency, µM (doses to about 46.1 µM), for inactives: at the highest dose re-replication activation, actives largely listed as activators; 340,000 compounds, 1.8% hits; AID 624297; SW480 DNA re-replication, Hoechst DNA content imaging, 48 h; also: % of control where 0% means no effect; nearly all actives have a fitted effect of over 55% in size
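250 cells/well; 23 nL cpd via pin tool; 48 hr, 37 C, 5% CO2; Hoechst 40 min; imager read of total nuclear intensity, ex 405/em 500-530 nm.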
PINK1 expr mod – modulators of PINK1 expression; 410,000 compounds, 0.2% hits; PINK1 immunofluorescence, high-content cytometry, 24 h; AID 624263; Potency, µM (titrated, usually from 76.6 µM), for inactives: top-dose activation (PINK1 increase), usual class: activators; active = well fitted activation curve with a large enough effect; inconclusive = small, poorly fitted or top-dose-only effect; cell line not stated here; also: % of control where 0% means no effect; nearly all actives have a fitted effect of over 65% in size
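Compound titrations (5 concentrations, 24 h) on a stable cell line; DMSO and CCCP controls. Endpoint: fixed-cell PINK1 immunofluorescence with mitochondrial, cell and nuclear markers, scanned by microplate cytometer.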
ALOX12 inh – blocks human arachidonate 12S-lipoxygenase. Potency, µM (highest dose often 108 µM), without a hit: at the top dose activity change, negative = inhibition, usual class: inhibitors. 580,000 compounds, 1.1% hits. P18054. AID 1671190. purified 12hLO, xylenol orange hydroperoxide absorbance; also: % is scaled to controls: 0 for no effect and ±100 for the full control effect
Target sequence (P18054 whole entry, looked up): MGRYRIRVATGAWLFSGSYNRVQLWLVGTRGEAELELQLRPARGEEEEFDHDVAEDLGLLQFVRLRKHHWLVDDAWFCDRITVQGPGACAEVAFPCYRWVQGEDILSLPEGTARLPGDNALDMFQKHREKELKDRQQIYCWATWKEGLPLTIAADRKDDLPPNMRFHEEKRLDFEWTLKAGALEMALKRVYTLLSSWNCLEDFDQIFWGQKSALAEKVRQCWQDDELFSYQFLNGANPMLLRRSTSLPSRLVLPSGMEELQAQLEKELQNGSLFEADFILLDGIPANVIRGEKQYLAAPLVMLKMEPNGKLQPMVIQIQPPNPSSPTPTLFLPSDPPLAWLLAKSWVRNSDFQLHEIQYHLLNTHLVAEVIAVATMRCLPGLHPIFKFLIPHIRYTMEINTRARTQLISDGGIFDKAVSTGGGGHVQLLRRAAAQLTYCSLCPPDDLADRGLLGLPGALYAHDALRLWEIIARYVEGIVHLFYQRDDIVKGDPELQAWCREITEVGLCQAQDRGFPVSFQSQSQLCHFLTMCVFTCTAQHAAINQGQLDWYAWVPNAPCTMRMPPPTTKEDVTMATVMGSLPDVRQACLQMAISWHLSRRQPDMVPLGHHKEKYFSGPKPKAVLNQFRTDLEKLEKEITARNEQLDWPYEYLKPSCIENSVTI
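Hydroperoxide product was detected by ferrous iron/xylenol orange as the 573 to 405 nm absorbance ratio. Arachidonic acid at 40 uM (final) was turned over for 30 min at room temperature by 150 nM human 12hLO, pH 7.0 Hepes buffer, after 15 min compound preincubation.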
MCF10A rerep – induces DNA re-replication in MCF 10a normal breast cells | MCF 10A DNA re-replication, Hoechst nuclear intensity, 48 h | Potency, µM (titrated, usually from 46.1 µM), for inactives: top-dose activity, positive = re-replication, usual class: activators | 350,000 compounds, 2.9% hits; also: % of control where 0% means no effect; nearly all actives have a fitted effect of over 50% in size
KB-3-1 tox – KB-3-1 parental cell cytotoxicity; AID 1347075; KB-3-1 viability, CellTiter-Glo ATP luminescence, 72 h; 400,000 compounds, 1.4% hits; Potency, µM (series often up to 46.1 µM), actives largely listed as cytotoxic; also: % is scaled to controls: 0 for no effect and ±100 for the full control effect; nearly all actives have a fitted effect of over 60% in size
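Multi-concentration cytotoxicity screen in KB-3-1 cells grown in DMEM lacking phenol red with 10% FBS. After 72 h at 37 °C with compound, ATP-dependent luminescence was recorded.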
Starred values were filed as active, the others as inactive; i = inactive; ? = inconclusive; nt = no result given; [ ] = another dose, or the depositor's remark. In the library only some 5.8% were active in any assay of this set; here they are far more common. Unless noted, calls follow the shape of the dose curve; as a rule, active = well fitted curve in the direction sought with a large enough effect; inconclusive = small, poorly fitted or top-dose-only effect, or another doubt; inactive = no such curve, though single readings can be large; an effect the other way counts as inactive or inconclusive. Potency is read from the fitted curve at half-maximal effect.

SMILES | KB-V1 MDR tox | SW480 rerep | PINK1 expr mod | ALOX12 inh | MCF10A rerep | KB-3-1 tox
O=C1C(=Cc2ccc(Cl)cc2)Cc2ccccc21 | i | nt | 1.8% | -8.9% | nt | i
CC(C)N(C(=O)COc1ccc(Br)cc1Cl)C(C)C | 14.6µM* | -7.6% | 8.0% | -16.6% | 12.7% | i
COc1cccc2oc3cc(C#CC4(O)CCCCC4)ccc3c(=O)c12 | i | -1.6% | 10.7% | ? | ? | i
C=CC(=O)N1C/C(=C/c2ccccc2)C(=O)/C(=C\c2ccccc2)C1 | ? | ? | -6.5% | -18.4% | 19.3% | 4.11µM*
CCOC(=O)C1CCN(C(=O)CSc2nnc(Nc3ccc(C)cc3C)s2)CC1 | nt | nt | nt | 73.6% | nt | nt
COc1ccc(OC)c(Nc2c3c(nc4ccccc24)CCC3)c1 | 3.66µM* | 4.11µM* | ? | 0.0% | 3.26µM* | 1.03µM*
Cc1cccnc1NCc1ccc(O)c2ncccc12 | ? | ? | 14.1µM* | ? | ? | ?
O=C(CCC1CCCN(Cc2cnc(-c3ccccc3)s2)C1)Nc1ccccc1F (stereo unspecified) | nt | nt | nt | 6.2% | nt | nt
COc1ccc(OC)c(Nc2nc3ccc(C)cc3n3cnnc23)c1 | i | 8.2% | 4.5% | ? | 18.4µM* | i
Cc1ccc(-c2cc(C(=O)NC(C)C)c3ccccc3n2)c(C)c1 | nt | nt | nt | -1.8% | nt | nt
COc1ccc(-c2c(C)oc3cc(OCC#N)ccc3c2=O)cc1OC | nt | nt | nt | -3.4% | nt | nt
CC(C)NC(=O)c1ccc(Cn2cnc3ccccc3c2=O)cc1 | nt | nt | nt | 45.8% | nt | nt
O=[N+]([O-])c1cc(-n2cnnn2)ccc1N1CCC(Cc2ccccc2)CC1 | 23.1µM* | ? | -4.3%[38.3 µM] | -21.8% | 23.8% | i
COc1cccc2[nH]c(C(=O)N[C@@H](C)C(=O)Nc3ccc4c(c3)OCCO4)cc12 | nt | nt | nt | 3.6% | nt | nt
CCNC(=O)c1cc2c(=O)n3cccc(C)c3nc2n(Cc2ccc(C)cc2)c1=N | ? | 2.06µM* | -0.2% | 0.0% | ? | ?
Cc1cc(F)ccc1NC(=O)C(C)(C)c1ccccc1 | nt | nt | nt | -35.8% | nt | nt
COc1cccc(-c2cc(C(F)(F)F)n3ncc(S(=O)(=O)c4ccccc4)c3n2)c1 | i | 8.2µM* | 17.6%[38.3 µM] | 7.2% | 7.31µM* | i
CCn1c(SCC(=O)OC)nc2cc(S(=O)(=O)N3CCOCC3)ccc21 | i | ? | -3.2% | -22.9% | -6.2% | i
CN(CCc1ccccc1)CC[C@@H]1CC[C@H](O)[C@@H](C(=O)N(C)Cc2ccccc2)O1 | nt | nt | nt | -0.4%[176 µM] | nt | nt
CCCCNC(=O)C(Sc1ccccc1)c1ccccc1 (stereo unspecified) | 14.6µM* | -57.8% | -0.5% | -10.0% | 9.3% | i
Cc1ccc[n+](CC2OCc3ccccc3CO2)c1 | i | -11.2% | -0.1% | -12.5% | 4.9% | i
Cc1cc2c(c(SCC(=O)Nc3ccc(F)cc3)n1)C(=O)OC2 | nt | nt | nt | -31.1% | nt | nt
O=c1oc2ccc3ccccc3c2cc1-c1nc2ccccc2o1 | i | 18.4µM* | 23.9%[38.3 µM] | 9.8% | ? | i
CCN(CC)C(c1ccc(C)cc1)c1nnnn1C1CCCCC1 (stereo unspecified) | 13µM* | 9.0% | -0.4%[38.3 µM] | -38.1% | ? | ?
Cc1ccc2c(c1)c(C)cc[n+]2Cc1ccccc1 | i | 0.9% | 6.3% | -6.4% | 1.3% | 8.2µM*
SMILES | KB-V1 MDR tox | SW480 rerep | PINK1 expr mod | ALOX12 inh | MCF10A rerep | KB-3-1 tox
COc1ccc(/C(C)=N/NC(=S)Nc2cc(C)ccc2C)cc1 | i | ? | 0.2% | 44.7µM* | ? | i
CCOC(=O)/C(C#N)=C1/C=CN(Cc2ccccc2)C=N1 | 13µM* | -0.2% | -14.9%[38.3 µM] | 2.5% | 12.2% | i
OCC1(Cc2cccc(C(F)(F)F)c2)CCN(Cc2cc(F)cc(F)c2)CC1 | ? | ? | -2.1% | -20.5% | 23.1µM* | ?
O=C1NCN(Cc2ccc(Cl)cc2)C12CCN(Cc1ccsc1)CC2 | nt | nt | nt | 57.9% | nt | nt
O=[N+]([O-])c1ccc(/C=C2\CCC(C3=CCCC3)=C2N2CCOCC2)cc1 | ? | ? | 7.4% | ? | 23.1µM* | i
Cc1cc(C)cc(OCC(=O)N2N=C(c3cccnc3)CC2(O)C(F)(F)F)c1 (stereo unspecified) | ? | 13.3% | -0.9% | -11.4% | 4.7% | i
O=C(NCc1ccccc1)C(c1ccco1)N(C(=O)c1csnn1)c1ccccc1 (stereo unspecified) | i | -4.9% | 3.9% | 0.0% | -26.0% | i
Cc1ccc(/C=C2\SC(=S)N(CC3CCCO3)C2=O)o1 (stereo unspecified) | i | ? | -1.1% | 6.31µM* | ? | i
COC(=O)c1ccc(N2CCCCC2)c(N)c1 | i | -3.5% | 1.9% | 7.5% | 5.8% | i
O=C(NC(=S)Nc1cccc(Cl)c1N1CCOCC1)c1cccs1 | i | -5.3% | 3.9% | ? | -1.1% | i
Cc1ccccc1C(=O)N1CCC(c2nc3ccccc3o2)CC1 | nt | nt | nt | -5.8% | nt | nt
COc1ccc(OC)c(N/C=C/C(=C(C#N)C#N)N(C)C)c1 | i | 0.5% | 10.9% | -16.1% | 10.1% | 16.4µM*
CC(=O)Nc1ccc(NC(=O)c2ccc(NS(=O)(=O)c3cc(C(C)(C)C)cc(C)c3C)cc2)cc1 | i | 1.1% | 0.5% | -8.8% | 18.4µM* | i
CCOC(=O)N1CCN(C(=O)CSCC(=O)Nc2nc(-c3ccccc3)cs2)CC1 | 16.4µM* | -2.5% | -0.6%[38.3 µM] | 3.5% | 7.3% | i
CC(=O)NC(c1ccc(C)cc1)c1cc(Cl)c2cccnc2c1O (stereo unspecified) | ? | 2.91µM* | -1.8% | ? | ? | 5.8µM*
COc1ccc(OC(C)C(=O)Nc2cccc([N+](=O)[O-])c2)cc1 (stereo unspecified) | 16.4µM* | -149.3% | 3.0% | ? | -42.6% | i
